# Screen size: about 310,000 compounds; about 14,000 (4.5%) showed an effect of 50% or more. The effect is printed as a negative number. What follows is part of a selection rich in strong results, with near analogues and random picks from the rest.
# Target: human ether-à-go-go-related gene (hERG) potassium channel (human, UniProt Q12809)
# Test: primary screen, population patch clamp on CHO cells stably expressing hERG; higher = less effect of the substance
# 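Also: peak tail current of the secondary pulse compared with the same well before compound.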
# Chain of human ether-à-go-go-related gene (hERG) potassium channel (Q12809 whole entry, looked up): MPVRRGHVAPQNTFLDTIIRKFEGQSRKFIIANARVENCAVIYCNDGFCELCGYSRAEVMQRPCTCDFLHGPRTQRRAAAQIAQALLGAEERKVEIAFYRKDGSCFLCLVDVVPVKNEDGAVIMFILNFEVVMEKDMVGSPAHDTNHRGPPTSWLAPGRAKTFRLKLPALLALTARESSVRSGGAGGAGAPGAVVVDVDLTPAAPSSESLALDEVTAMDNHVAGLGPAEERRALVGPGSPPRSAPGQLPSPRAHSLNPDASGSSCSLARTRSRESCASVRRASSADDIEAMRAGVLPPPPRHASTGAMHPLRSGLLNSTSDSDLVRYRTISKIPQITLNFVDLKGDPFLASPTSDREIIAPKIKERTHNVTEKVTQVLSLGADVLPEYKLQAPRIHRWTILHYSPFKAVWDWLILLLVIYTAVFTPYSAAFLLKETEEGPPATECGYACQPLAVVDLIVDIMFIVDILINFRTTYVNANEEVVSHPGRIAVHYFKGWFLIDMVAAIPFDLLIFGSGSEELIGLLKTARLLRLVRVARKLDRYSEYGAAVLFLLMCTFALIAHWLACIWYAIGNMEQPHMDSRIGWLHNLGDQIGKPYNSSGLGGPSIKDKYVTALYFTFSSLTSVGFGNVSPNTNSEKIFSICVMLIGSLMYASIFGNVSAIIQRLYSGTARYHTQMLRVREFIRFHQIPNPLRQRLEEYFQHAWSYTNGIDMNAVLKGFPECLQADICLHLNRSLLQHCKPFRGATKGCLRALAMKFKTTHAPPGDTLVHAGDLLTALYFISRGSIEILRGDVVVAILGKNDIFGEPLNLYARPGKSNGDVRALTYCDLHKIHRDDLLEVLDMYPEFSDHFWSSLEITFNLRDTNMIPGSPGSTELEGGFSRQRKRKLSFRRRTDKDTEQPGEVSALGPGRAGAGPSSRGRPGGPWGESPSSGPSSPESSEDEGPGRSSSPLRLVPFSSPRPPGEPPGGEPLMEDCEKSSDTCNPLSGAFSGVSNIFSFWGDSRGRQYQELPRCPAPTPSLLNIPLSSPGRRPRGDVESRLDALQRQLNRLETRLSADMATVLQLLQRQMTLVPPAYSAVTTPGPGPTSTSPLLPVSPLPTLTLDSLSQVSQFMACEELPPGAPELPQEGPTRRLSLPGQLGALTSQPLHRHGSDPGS
row,Compound,"hERG current change (%, negative = inhibition) at 10uM [%]"
1,Cc1nnc(SCC(N)=O)n1CC1CCCO1 (stereo not shown),3.55
2,C=CCNc1nc(NCC)nc(N2CCOCC2)n1,-0.791
3,Cc1ccc(C(=O)N/C(=C\c2ccccc2)C(=O)OCc2ccccc2)cc1,-50.7
4,O=c1c2cc(NC(=S)NC3CCN(Cc4ccccc4)CC3)ccc2nc2n1CCCCC2,-10.4
5,Cc1cc(C)c(NC(=S)NC(=O)c2c(Cl)c(C)nn2C)c([N+](=O)[O-])c1,12.2
6,CC(C)C(=O)N1CCC(Cc2ccccc2)CC1,4.6
7,O=[N+]([O-])c1ccc2c(c1)[nH]c(=S)n2-c1ccccc1,36.4
8,CCCc1cc(N2CCN(C(=O)c3ccco3)CC2)n2c(nc3ccccc32)c1C#N,-56.1
9,Cc1cc(Nc2ccc3c(c2)OCCO3)n2nc(C)nc2n1,-9.32
10,CC1=C(C(=O)OCC2CCCO2)C(c2ccc(Cl)c(Cl)c2)NC(=O)N1 (stereo not shown),11.4
11,CCN(CC)S(=O)(=O)c1cc(C(=O)Nc2ccncc2)ccc1Cl,-66.3
12,COc1ccc(C(CNC(=O)C2CC2)N(C)C)cc1 (stereo not shown),1.52
13,O=S(CC1CC1(Cl)Cl)CC1CC1(Cl)Cl (stereo not shown),3.18
14,CCC1CCc2sc(C(=O)NCc3ccccn3)cc2C1 (stereo not shown),-3.79
15,CCCCNC(=S)N(C)/N=C/c1ccc(F)cc1,-8.72
16,CC(=O)Nc1ccc(N2CCCC2)cc1,6.33
17,O=C(C1=C[C@@H](c2ccc(C(F)(F)F)cc2)C[C@@H](OCCCCO)O1)N1CCCCCCC1,-51.3
18,S=C1NCCOCCOCCNC(=S)N2CCOCCOCCN1CCOCCOCC2,5.22
19,Cc1ccc(C)c(N2CCN(C(=O)CCCOc3cc(=O)n(C)c4ccccc34)CC2)c1,-40.8
20,CN1CCc2c(sc(NC(=O)C3CCCN3S(=O)(=O)c3ccc(Cl)s3)c2C(N)=O)C1.Cl (stereo not shown),-63.6
21,COc1ccc(C)cc1NCc1cccc(OC)c1OC,1.13
22,O=[N+]([O-])c1ccc(N2CCSCC2)cc1,-10.4
23,CCOC(=O)N1CCN(C(=O)c2ccc3c(c2)sc2nc(-c4ccccc4)cn23)CC1,-49.3
24,Cc1sc(NC(=O)c2cc(-c3ccc(Cl)cc3)nc3ccccc23)c(C(N)=O)c1C,5.31
25,NC(=O)c1cnn2c(-c3cccc(C(F)(F)F)c3)ccnc12,-2.33

row,Compound,"hERG current change (%, negative = inhibition) at 10uM [%]"
1,COc1ccc(Cn2c(CCC(=O)Nc3ccccc3OC)nc3cccnc32)cc1,-3.79
2,O=C(CC(Sc1n[nH]c(-c2ccccc2)n1)c1ccccc1)NCc1ccccc1 (stereo not shown),-16
3,CN1CCN(C(=O)c2cnn(-c3ccccc3)c2NC(=O)c2ccccc2)CC1,-17.8
4,CN1CCN(CC(=O)Nc2c(C(=O)c3ccccc3)oc3ccccc23)CC1,-78.9
5,COc1ccc(NC(=O)N(CCN2CCCC2)Cc2cc3cc(OC)c(OC)cc3[nH]c2=O)cc1,-4.32
6,CN(CC(=O)NCc1ccc2c(c1)OCO2)S(=O)(=O)c1ccc(F)cc1,-8.53
7,Cl.c1ccc(CNc2nc3ccccc3n2CCN2CCOCC2)nc1,-15.5
8,CCn1c(CNC(=O)c2ccc(OC)c(OC)c2)nnc1SCC(=O)Nc1ccccc1,-21.5
9,C=C1CCC2[C@](C)(CO)[C@H](O)CC[C@@]2(C)[C@@H]1C/C=C1\C(=O)OC[C@H]1O (stereo partly shown),18.9
10,COc1ccc(S(=O)(=O)N2CCOCC2)cc1C(=O)NCc1ccccc1CN1CCCC1,-20.6
11,Nc1nc(Nc2ccccc2F)nc(N2CCOCC2)c1[N+](=O)[O-],4.6
12,O=S(=O)(Nc1ccccn1)c1ccc(Cl)c2ccccc12,19.5
13,COc1cc2c(cc1OC)C(c1cc(OC)c(OC)cc1[N+](=O)[O-])N(C(C)=O)CC2 (stereo not shown),26
14,COc1cccc(/C=C/C(=O)NNC(=O)c2ccncc2)c1,-20.5
15,CCOc1ccc(S(=O)(=O)N2CCC(C(=O)N3CCN(c4ccccc4)CC3)CC2)cc1,-18
16,CCCCCOC(=O)c1c(N)n(CCOC)c2nc3ccccc3nc12,-70.2
17,O=C(NCCNC(=O)c1cnccn1)c1ccc(Cl)c(Cl)c1,-13.3
18,COc1ccc([C@H]2CC(=O)C=C(/C=C/c3ccc(C(F)(F)F)cc3)C2)cc1,-62.9
19,CCC(=O)N1CCN(c2ccc(NC(=O)c3ccc(C#N)cc3F)cc2Cl)CC1,-7.73
20,COc1ccc(NC(=O)/C(C#N)=C\c2ccc(Br)o2)cc1,4.52
21,Cc1ccc(SC[C@H](c2ccccc2)N2CCN(CCc3ccccc3)CCC2=O)cc1,-74.7
22,CCOc1ccc(N2CC(C(=O)Nc3ccc(F)cc3F)CC2=O)cc1 (stereo not shown),-3.45
23,CCOC(=O)C1CCN(C(=O)c2sc3ncnc(N4CCC(C)CC4)c3c2C)CC1,-73.2
24,O=C1Nc2cc(C(=O)N3CCC(N4CCCCC4)CC3)ccc2S/C1=C\c1ccccc1,-58.3
25,CC(Cc1ccccc1)NC(=O)Cc1ccc([N+](=O)[O-])cc1 (stereo not shown),-17.8

row,Compound,"hERG current change (%, negative = inhibition) at 10uM [%]"
1,O=C(CCN1CCN(CCO)CC1)Nc1cccc(Br)c1,-19
2,CCCN(CCC)C(=O)C1CCN(c2ccc(S(=O)(=O)N3CCOCC3)cc2[N+](=O)[O-])CC1,-22.4
3,COc1ccc(-n2nc3c(N4CCC(C(=O)NC5CCCCC5)CC4)nnc(C)c3c2C)cc1,-5.39
4,COc1ccccc1NC(=O)c1nnn(Cc2ccccc2)c1NC(C)=O,2.36
5,COc1ccc(/C=N/OCC(=O)N2CC3(C)CC2CC(C)(C)C3)cc1OC (stereo not shown),-3.72
6,COc1ccccc1NC(=O)c1ccc(NC(=O)COC(=O)CC(NC(=O)c2ccccc2Cl)c2ccccc2)cc1 (stereo not shown),6.73
7,Cc1nn(Cc2ccccc2Cl)c(C)c1NC(=O)Cn1nc([N+](=O)[O-])c(Cl)c1C,7.21
8,CCn1c(COc2cc(C)ccc2C(C)C)nnc1SCC(=O)Nc1nccs1,5.52
9,CCCOC(=O)c1ccc(NS(=O)(=O)c2cccs2)cc1,-6.88
10,CCCC(=O)Nc1ccc2c(c1)nc1n2CCOC1,6.13
11,Cc1nn(C)cc1C(=O)/C=C/c1ccc([N+](=O)[O-])cc1,-12.4
12,COc1ccc(Cc2nc3ccc(C(=O)N(C)CCCN4CCOCC4)cc3o2)cc1,10
13,CCCCCc1nnc(NC(=O)c2cccc(S(=O)(=O)N3CCOCC3)c2)s1,-41.8
14,CCc1ccccc1NC(=O)C(Cc1cccc(OC)c1OC)c1nn[nH]n1 (stereo not shown),7.41
15,CCOc1ccc(N2CC(C(=O)NCCc3ccccc3)CC2=O)cc1 (stereo not shown),-29.6
16,CC(C)Cn1c(N)c(C(=O)COC(=O)Cc2cccc(C(F)(F)F)c2)c(=O)n(C)c1=O,-54.5
17,CCOc1cc(C(=O)N(C)CC(=O)Nc2cccc(F)c2)ccc1OCC(=O)N1CCCCC1,-14.1
18,Cc1ccc(/C=C/C(=O)NC2CCS(=O)(=O)C2)cc1 (stereo not shown),20.6
19,CCOc1ccc(CN2CCN(Cc3cnc(N4CCOCC4)s3)CC2CCO)cc1 (stereo not shown),-39.8
20,CCOC(=O)C1CCCN(C(=O)CCCn2nc(C)n3c(cc4sccc43)c2=O)C1 (stereo not shown),-49.3
21,COc1ccc(N=C2SC(CC(=O)Nc3ccccc3)C(=O)N2CCN2CCOCC2)cc1 (stereo not shown),-23.1
22,O=C(Cn1nc(-c2ccccc2)ccc1=O)Nc1ccc(N2CCN(C(=O)c3cccs3)CC2)cc1,-18.5
23,COc1ccc(-c2noc(C3CCCN(C(=O)c4ccc(F)cc4)C3)n2)cc1 (stereo not shown),-35.3
24,Cc1ccccc1CS(=O)(=O)CCC(=O)NCCCN1CCN(c2ccccc2F)CC1,-59.3
25,CC(=O)N1CCN(c2ccccc2NC(=O)c2cccs2)CC1,-43.8

row,Compound,"hERG current change (%, negative = inhibition) at 10uM [%]"
1,COc1ccc(-n2nc(C(=O)N3CCC(N4CCCCC4)CC3)c3c4ccccc4n(C)c3c2=O)cc1,7.1
2,Cn1c(=O)n(CC(N)=O)c(=O)c2c1nc1n2CCCN1Cc1ccccc1,14.8
3,CN(C)CCCN(C(=O)c1ccco1)c1nc2c(F)cc(F)cc2s1.Cl,-72.2
4,CCC(=O)c1ccc(OCC(=O)NCC2(N3CCCCC3)CCCCC2)cc1,-51.5
5,CC(C)(C)OC(=O)NNc1c2ccccc2nc2ccccc12,-27.7
6,Nc1cc(=O)[nH]c(SCC(=O)NCC2CCCO2)n1 (stereo not shown),1.45
7,CSc1cccc(NC(=O)N2CCN(C)CC2)c1,-31.1
8,CCC1CCCCN1CCCCOc1cccc(Cl)c1.O=C(O)C(=O)O (stereo not shown),-72
9,COC(=O)C1=CN(CCOC23CC4CC(CC(C4)C2)C3)C=C(C(=O)OC)C1c1ccsc1,10
10,CCOC(=O)c1nc(C)n(-c2cc(OC)c(Cl)cc2Cl)n1,5.95
11,CNC(=O)/C(C#N)=C/c1c(N2CC(C)OC(C)C2)nc2ccccn2c1=O (stereo not shown),1.43
12,O=C(c1ccc(F)cc1)n1c(=S)nc2ccccn21,-1.25
13,O=C(c1cccs1)N1CCN(c2nc3ccc([N+](=O)[O-])cc3s2)CC1,-7.47
14,CCOc1cc(/C=C/c2nc3ccccc3c(=O)[nH]2)ccc1O,13.4
15,CCC(C)(C)n1nnnc1C(c1cccnc1)N1CCCc2ccccc21 (stereo not shown),-19.6
16,O=C(Nc1cccc(C(F)(F)F)c1)C(Sc1ncnc2ccccc12)c1ccccc1 (stereo not shown),0.968
17,Cc1nc2n(n1)C(c1ccccc1)C1=C(CC(c3ccco3)CC1=O)N2 (stereo not shown),11.4
18,Cn1c(C(=O)NC2CCCCC2)cc2c(=O)n3ccccc3nc21,4.32
19,COc1ccc(CNC(=O)C2(CC3CC(c4ccccc4)=NO3)CCN(C(=O)c3cccc(O)c3)CC2)cc1 (stereo not shown),-68.2
20,CC1CCN(CCCNC(=O)CN2C(=O)CSc3ccc(S(=O)(=O)N4CCC(C)CC4)cc32)CC1,-54.5
21,O=c1c2ccccc2ncn1CCOCCOc1ccc([N+](=O)[O-])cc1,-64.3
22,O=C(Cc1ccccn1)c1ccc(O)cc1O,21.5

# From PMC4336329 (PLoS ONE, 2015)
